{
  "source": "PubChem BioAssay AID651791",
  "about": "(National Center for Advancing Translational Sciences (NCATS), 2012)",
  "note": "Records with an inconclusive call do not appear. Calls of active or inactive are those of the source. The call rests on the fitted dose curve; in most records, active means well fitted inhibition curve with a large enough effect; inconclusive means small, poorly fitted or top-dose-only effect; inactive means no such curve, though single readings can be large or run the other way. Potency means the concentration at half of the fitted maximal effect.",
  "data": [
    {"assay": "InCell qHTS Assay for Inhibitors of the mTORC1 Signaling Pathway in MEF (Tsc2-/-, p53-/-) Cells: Hit Validation;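 further: phospho-S6 Ser235/236 signal normalized to propidium iodide cell count per well; nearly all actives have a fitted effect of over 75% in size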", "conditions": "phospho-rpS6 immunofluorescence, 24 h; activity change, negative = inhibition: at 38.3 µM (top of the series)", "units": {"activity change, negative = inhibition": "%"}, "values": [
      {"molecule": "CCc1ccc(S(=O)(=O)c2nnn(-c3ccc(F)cc3)c2N)cc1", "activity change, negative = inhibition": -100},
      {"molecule": "O=C(NC1CCN(Cc2ccccc2)CC1)c1ccc(Cn2c(=O)c3ccccc3n(Cc3ccc(F)cc3)c2=O)cc1", "activity change, negative = inhibition": -100},
      {"molecule": "Cc1ccc2c(c1)C(=O)C(=O)N2Cc1ccc(OC(C)C)cc1", "activity change, negative = inhibition": -16.8},
      {"molecule": "O=C(NC1CCCCC1)/C(=C/c1ccc(Cl)cc1)NC(=O)c1ccccc1", "activity change, negative = inhibition": -22.5},
      {"molecule": "Cc1ccc(-c2nnc(Nc3ccc(O)cc3)c3ccccc23)cc1S(=O)(=O)N1CCCCC1", "activity change, negative = inhibition": -100},
      {"molecule": "CCN(CC)Cc1c(NC(=O)c2ccc(OC)cc2)sc2c1CCCC2", "activity change, negative = inhibition": 1.72},
      {"molecule": "COc1ccc(NC(=O)CSc2nc3ccccc3nc2N2CCC(C)CC2)cc1", "activity change, negative = inhibition": -100},
      {"molecule": "CCS(=O)(=O)c1ncc(Cl)c(C(=O)Nc2ccc(S(=O)(=O)N(C)c3ccccc3)cc2)n1", "Potency": "1.85 µM (active)"},
      {"molecule": "Cc1ccccc1OCc1ccc(-c2nc(C#N)c(NCCCN(C)C)o2)o1", "activity change, negative = inhibition": -100},
      {"molecule": "Cc1nn(CCCC(=O)NCc2ccccc2)c(=O)c2c1sc1ccccc12", "activity change, negative = inhibition": -100},
      {"molecule": "COc1cccc(-n2c(-c3ccco3)nc3c(cnn3-c3ccc(C)cc3)c2=O)c1", "activity change, negative = inhibition": -100},
      {"molecule": "CCc1ccc(NC(=O)Cn2nc(C(F)(F)F)c3c2CCCC3)cc1", "activity change, negative = inhibition": -100},
      {"molecule": "CCOc1ccc(S(=O)(=O)NCCc2sc(-c3ccc(C)cc3)nc2C)cc1", "activity change, negative = inhibition": -100},
      {"molecule": "Cc1ccc(NC(=O)Cn2cc(C(=O)C3CCCCC3)c3ccccc32)cc1", "activity change, negative = inhibition": -100},
      {"molecule": "COc1ccc(-c2ccc(CCC(=O)O)n2-c2cc(Cl)ccc2O)cc1", "activity change, negative = inhibition": -100},
      {"molecule": "CCOc1ccc(S(=O)(=O)N(C(=O)c2ccncc2)c2ccc3oc(C)c(C(=O)OC)c3c2)cc1", "activity change, negative = inhibition": -100},
      {"molecule": "COc1cc(C)ccc1OCCn1c(-c2ccc(Cl)cc2)nc2ccccc2c1=O", "activity change, negative = inhibition": -100},
      {"molecule": "O=C(CN1C(=O)C(c2ccc(F)cc2)=NC12CCCCCC2)Nc1ccccc1Cl", "activity change, negative = inhibition": -100},
      {"molecule": "O=C(NCCN1CCN(c2cccc(Cl)c2)CC1)Nc1ccccc1C(F)(F)F", "activity change, negative = inhibition": -100},
      {"molecule": "CC1CCN(S(=O)(=O)c2ccc(C(=O)Nc3sc4c(c3C(N)=O)CC(C)(C)NC4(C)C)cc2)CC1", "Potency": "14.7 µM (active)"},
      {"molecule": "O=C(NCC(c1cccs1)S(=O)(=O)c1cccs1)c1ccccc1", "note": "(stereo not drawn)", "activity change, negative = inhibition": -100},
      {"molecule": "CCCCNC(=O)CSc1nc2nc(C)c(Cc3ccccc3C)c(C)n2n1", "activity change, negative = inhibition": -100},
      {"molecule": "CCOC(=O)N1CCN(Cc2nc3cc(NC(=O)c4ccc([N+](=O)[O-])cc4)ccc3n2C(C)C)CC1", "activity change, negative = inhibition": -100},
      {"molecule": "O=C(CCn1cnc2onc(-c3ccc(F)cc3)c2c1=O)Nc1ccc(F)c(Cl)c1", "activity change, negative = inhibition": -100},
      {"molecule": "CCOC(=O)c1ccc(NC(=O)c2nc(S(=O)(=O)Cc3ccccc3)ncc2Cl)cc1", "Potency": "4.14 µM (active)"},
      {"molecule": "COc1ccc(-c2nc(C)c(CCNC(=O)c3ccccc3Br)s2)cc1OC", "activity change, negative = inhibition": -100},
      {"molecule": "CCOc1ccc(/C=C/c2nc(C#N)c(NCc3ccccc3)o2)cc1", "activity change, negative = inhibition": -100},
      {"molecule": "CN(Cc1ccccc1)C(=O)CSc1c2c(nc3ccc(Cl)cc13)CCCC2", "activity change, negative = inhibition": -100},
      {"molecule": "Oc1ccc(NCc2ccccc2OCc2ccc(Cl)cc2)cc1", "activity change, negative = inhibition": -100},
      {"molecule": "Cc1cccn2c(Nc3ccccc3)c(-c3cccs3)nc12", "activity change, negative = inhibition": -100},
      {"molecule": "COC(=O)c1cccc(-n2c(CCC(=O)O)ccc2-c2ccc(OC)cc2)c1", "activity change, negative = inhibition": -100},
      {"molecule": "Cc1cccc(C)c1Nc1sc(C(=O)c2ccccc2)c(N)c1S(=O)(=O)c1ccccc1", "activity change, negative = inhibition": -100},
      {"molecule": "CCOc1ccccc1NC(=O)CN1C(=O)C(=O)c2ccccc21", "activity change, negative = inhibition": -100},
      {"molecule": "COc1ccc(C(=O)Nc2ccc(OCc3cc(=O)n4ccccc4n3)cc2)cc1", "activity change, negative = inhibition": -100},
      {"molecule": "CN(C)c1ccc(Nc2nc3ccccc3n3nnnc23)cc1", "activity change, negative = inhibition": -0.0295},
      {"molecule": "Cc1ccccc1NC(=O)c1c(NC(=O)C(F)(F)F)sc2c1CCCCC2", "activity change, negative = inhibition": -100},
      {"molecule": "COc1ccc(OC)c(NC(=O)c2nc(S(=O)(=O)Cc3ccc(F)cc3)ncc2Cl)c1", "Potency": "2.61 µM (active)"},
      {"molecule": "CS(=O)(=O)c1ncc(Cl)c(C(=O)N(Cc2ccc(Cl)cc2)Cc2ccco2)n1", "Potency": "3.29 µM (active)"}
    ]}
  ]
}
